Reference: publication PMC13541613, “GHT-SELEX demonstrates unexpectedly high intrinsic sequence specificity and complex DNA binding of many human transcription factors”

Legend:
Assay in all cases: HT-SELEX; 20 mM HEPES pH 7, 140 mM KCl, 5 mM NaCl, 1 mM K2HPO4, 2 mM MgSO4, 100 uM EGTA, ZnSO4, 0.1% Tween20; room temperature, 1 h; high values mean tight binding
Conditions in all cases: protein: ivt; tags: eGFP (N-terminal); dsDNA, one strand shown
[1] = target: ZNF721 full-length (Homo sapiens, UniProt Q8TF20-2 1-923)
Chain of ZNF721 full-length (Q8TF20 other isoform, or with tags, fused parts or gaps): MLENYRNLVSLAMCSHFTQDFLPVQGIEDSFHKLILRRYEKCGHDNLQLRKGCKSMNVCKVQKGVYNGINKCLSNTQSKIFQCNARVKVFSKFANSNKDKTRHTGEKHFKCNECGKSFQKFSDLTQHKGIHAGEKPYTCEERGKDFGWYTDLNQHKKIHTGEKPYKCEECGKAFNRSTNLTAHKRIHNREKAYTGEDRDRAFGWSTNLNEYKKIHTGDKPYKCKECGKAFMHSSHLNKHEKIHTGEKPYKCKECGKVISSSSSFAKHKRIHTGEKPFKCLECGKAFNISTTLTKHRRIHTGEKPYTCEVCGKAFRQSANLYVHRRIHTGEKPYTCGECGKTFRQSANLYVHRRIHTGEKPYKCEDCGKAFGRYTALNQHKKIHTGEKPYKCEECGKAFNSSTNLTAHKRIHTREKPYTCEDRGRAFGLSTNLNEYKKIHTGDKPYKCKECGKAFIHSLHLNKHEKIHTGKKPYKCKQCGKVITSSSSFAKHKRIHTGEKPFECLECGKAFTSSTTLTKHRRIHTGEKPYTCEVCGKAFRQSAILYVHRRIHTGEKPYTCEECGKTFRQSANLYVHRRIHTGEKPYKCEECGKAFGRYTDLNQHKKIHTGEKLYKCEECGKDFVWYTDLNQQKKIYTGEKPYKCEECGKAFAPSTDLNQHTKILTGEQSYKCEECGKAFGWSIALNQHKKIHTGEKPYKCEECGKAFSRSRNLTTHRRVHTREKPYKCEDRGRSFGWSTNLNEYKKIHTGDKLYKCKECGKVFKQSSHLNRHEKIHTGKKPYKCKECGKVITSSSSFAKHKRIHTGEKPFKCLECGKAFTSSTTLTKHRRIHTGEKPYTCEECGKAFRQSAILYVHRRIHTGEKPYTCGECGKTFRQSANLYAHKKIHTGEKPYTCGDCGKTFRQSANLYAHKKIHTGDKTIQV
Method in brief: (§1)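 The binding signal is a relative k-mer count in selected reads, and higher values mean tighter binding. To obtain these reads, bead-bound tagged transcription factor (full-length or DNA-binding-domain fragment, produced in HEK293 lysate or cell-free extract) was mixed with a randomized 40-base DNA library for 1 h at room temperature in low-stringency HEPES/KCl buffer with Tween20. Bound DNA was recovered by washing and heat elution, PCR-amplified through successive cycles and sequenced on Illumina (~3 million 60 bp reads per sample).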

[2] = target: ZNF721 DBD1 (Homo sapiens, UniProt Q8TF20-2 29-461)
Chain of ZNF721 DBD1 (Q8TF20 17-449): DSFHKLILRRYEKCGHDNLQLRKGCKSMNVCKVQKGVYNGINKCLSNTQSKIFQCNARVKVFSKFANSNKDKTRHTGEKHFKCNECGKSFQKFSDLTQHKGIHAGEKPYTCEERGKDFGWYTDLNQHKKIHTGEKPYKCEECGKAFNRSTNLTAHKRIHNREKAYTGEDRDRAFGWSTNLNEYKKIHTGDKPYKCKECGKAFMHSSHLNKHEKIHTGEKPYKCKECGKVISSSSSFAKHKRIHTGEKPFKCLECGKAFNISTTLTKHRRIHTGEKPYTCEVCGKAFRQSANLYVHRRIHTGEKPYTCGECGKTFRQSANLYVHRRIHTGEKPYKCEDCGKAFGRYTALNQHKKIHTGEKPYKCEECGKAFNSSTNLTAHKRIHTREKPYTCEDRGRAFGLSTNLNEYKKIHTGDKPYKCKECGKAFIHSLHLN
Method in brief: as §1

[3] = target: ZNF721 DBD2 (Homo sapiens, UniProt Q8TF20-2 395-923)
Chain of ZNF721 DBD2 (Q8TF20 383-911): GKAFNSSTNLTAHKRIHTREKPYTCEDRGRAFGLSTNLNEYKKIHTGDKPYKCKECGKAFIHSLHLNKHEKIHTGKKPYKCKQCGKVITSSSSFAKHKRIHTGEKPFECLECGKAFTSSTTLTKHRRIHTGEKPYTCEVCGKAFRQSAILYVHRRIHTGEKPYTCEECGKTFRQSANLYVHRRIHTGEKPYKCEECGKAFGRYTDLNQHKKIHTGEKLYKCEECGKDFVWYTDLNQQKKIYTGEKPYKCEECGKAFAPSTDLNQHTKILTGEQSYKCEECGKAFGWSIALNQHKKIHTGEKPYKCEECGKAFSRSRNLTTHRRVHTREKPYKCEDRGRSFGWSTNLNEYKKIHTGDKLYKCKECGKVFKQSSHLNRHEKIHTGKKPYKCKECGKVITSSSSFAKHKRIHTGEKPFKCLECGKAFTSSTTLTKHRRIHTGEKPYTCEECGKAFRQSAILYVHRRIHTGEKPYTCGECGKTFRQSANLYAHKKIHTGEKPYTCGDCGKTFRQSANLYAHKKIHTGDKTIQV
Method in brief: as §1

| Sequence | binding signal [1] [relative 10-mer count] | binding signal [2] [relative 10-mer count] | binding signal [3] [relative 10-mer count] |
| --- | --- | --- | --- |
| CGCCCCCCAC | 0.156 | 0.00679 | 0.00407 |
| CCCCCGACCC | 0.181 | 0.00587 | 0.0018 |
| CCCCGCCCCG | 0.144 | 0.00486 | 0.00348 |
| CCACCCGCCA | 0.108 | 0.00445 | 0.00491 |
| AGGGGAGGGG | 0.13 | 0.00665 | 0.00479 |
| AGCATACCCC | 0.144 | 0.0115 | 0.146 |
| CACCCACCCA | 0.192 | 0.00835 | 0.00503 |
| CCACCCCGAC | 0.136 | 0.00404 | 0.0024 |
| GGGGGAGGGA | 0.151 | 0.00936 | 0.00384 |
| CCCACCCCTA | 0.119 | 0.00431 | 0.00324 |
| GCCCCACCCC | 0.216 | 0.00775 | 0.00599 |
| CACCCCCCCG | 0.131 | 0.00252 | 0.003 |
| AACCACCCCC | 0.106 | 0.00303 | 0.00276 |
| CCCCAACCAC | 0.156 | 0.00665 | 0.00515 |
| ACCCCCGCCC | 0.173 | 0.00619 | 0.00348 |
| AGCTTTTTTC | 0.449 | 0.217 | 0.00467 |
| CCCCGCCCGC | 0.115 | 0.00417 | 0.0018 |
| CCCCGCCCAC | 0.202 | 0.00771 | 0.00407 |
| CCACCACCGC | 0.11 | 0.00482 | 0.00503 |
| CCCTTCCCCC | 0.141 | 0.00633 | 0.003 |

| Sequence | binding signal [1] [relative 10-mer count] | binding signal [2] [relative 10-mer count] | binding signal [3] [relative 10-mer count] |
| --- | --- | --- | --- |
| CCCACCCCGC | 0.212 | 0.0094 | 0.00336 |
| ACAAAAAAAC | 0.151 | 0.00188 | 0.0972 |
| AGGGGGGGTG | 0.108 | 0.00422 | 0.00252 |
| AGCATCCCCA | 0.136 | 0.0121 | 0.0674 |
| CCCTCCCCCC | 0.342 | 0.0158 | 0.00515 |
| CCACCCCCAC | 0.326 | 0.0121 | 0.00515 |
| CCCACCAACC | 0.171 | 0.00794 | 0.00563 |
| CCTACCACCC | 0.111 | 0.00619 | 0.0101 |
| CAAAACAGCA | 0.21 | 0.00119 | 0.205 |
| CCACCGCCCC | 0.256 | 0.0117 | 0.00455 |
| AGGTGGGGTG | 0.114 | 0.00532 | 0.00288 |
| CCACCCCAGC | 0.102 | 0.00372 | 0.00252 |
| CTGCTTTTTC | 0.202 | 0.00491 | 0.196 |
| GGGGGGTGGA | 0.145 | 0.00615 | 0.00407 |
| AAGTGTATCC | 0.292 | 0.241 | 0.00503 |
| CTTCATACAC | 0.291 | 0.384 | 0.00132 |
| GCACCCCACC | 0.104 | 0.00284 | 0.00491 |
| CTCCCCCGCC | 0.118 | 0.0056 | 0.00216 |
| CCCCCCCACA | 0.124 | 0.00491 | 0.00743 |
| CCGTCCCCCC | 0.15 | 0.00693 | 0.00192 |

| Sequence | binding signal [1] [relative 10-mer count] | binding signal [2] [relative 10-mer count] | binding signal [3] [relative 10-mer count] |
| --- | --- | --- | --- |
| AAAAAAGCTA | 0.489 | 0.222 | 0.00276 |
| CCCCACACCC | 0.274 | 0.01 | 0.00443 |
| ACACCACCCC | 0.128 | 0.00394 | 0.00276 |
| TGTGTATGAA | 0.169 | 0.203 | 0.00228 |
| CGCCCACCCA | 0.147 | 0.00449 | 0.00216 |
| CGCCACCCAC | 0.123 | 0.0056 | 0.00372 |
| ACCCGCCCAC | 0.115 | 0.00413 | 0.00288 |
| CCACACCCCC | 0.201 | 0.00738 | 0.00276 |
| AAGCGTACCC | 0.208 | 0.104 | 0.0138 |
| CGCCCCCCGC | 0.12 | 0.00472 | 0.00384 |
| CCCACACCCA | 0.107 | 0.00468 | 0.00455 |
| CCGCCACCCA | 0.107 | 0.00523 | 0.00276 |
| CCGCCCACCC | 0.268 | 0.0089 | 0.0018 |
| GCCCCACCAC | 0.137 | 0.00555 | 0.00743 |
| CCCCCACCTC | 0.198 | 0.00945 | 0.00551 |
| CCACCCCACA | 0.163 | 0.00564 | 0.00791 |
| AGCATCTCCA | 0.132 | 0.0129 | 0.121 |
| CACCCACCCC | 0.325 | 0.0153 | 0.003 |
| CGCCCACCAC | 0.138 | 0.00569 | 0.00384 |
| CCCACCCGCA | 0.109 | 0.00316 | 0.00563 |
